DAGLB inhibitor: blocks human DAGLB lipase activity; 340,000 compounds, 0.059% hits; Q8NCG7; inhibition, % at 5.17 µM; HEK293T DAGLB membrane lysate, EnzChek fluorogenic substrate; in the data active = inhibition above about 34%;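 note: 0% = enzyme with vehicle and 100% = wells lacking enzyme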
Target sequence (Q8NCG7 whole entry, looked up): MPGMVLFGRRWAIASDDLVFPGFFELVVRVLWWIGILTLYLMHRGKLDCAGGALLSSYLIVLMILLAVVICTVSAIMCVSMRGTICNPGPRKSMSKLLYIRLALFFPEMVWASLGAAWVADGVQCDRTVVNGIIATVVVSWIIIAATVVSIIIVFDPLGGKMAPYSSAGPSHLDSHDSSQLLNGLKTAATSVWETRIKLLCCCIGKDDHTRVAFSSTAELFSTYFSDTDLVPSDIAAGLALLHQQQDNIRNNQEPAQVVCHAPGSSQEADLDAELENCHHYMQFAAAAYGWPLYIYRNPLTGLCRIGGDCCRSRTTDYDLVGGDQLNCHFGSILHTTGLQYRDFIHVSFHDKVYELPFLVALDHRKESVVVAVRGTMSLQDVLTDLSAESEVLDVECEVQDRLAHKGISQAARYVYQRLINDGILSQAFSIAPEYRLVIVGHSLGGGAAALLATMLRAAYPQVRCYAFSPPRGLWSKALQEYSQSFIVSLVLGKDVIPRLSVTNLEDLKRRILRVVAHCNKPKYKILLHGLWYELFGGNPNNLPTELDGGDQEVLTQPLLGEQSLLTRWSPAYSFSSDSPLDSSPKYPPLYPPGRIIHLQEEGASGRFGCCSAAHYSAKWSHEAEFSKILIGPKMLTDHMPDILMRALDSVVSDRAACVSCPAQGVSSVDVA
hiPSC survival: enhancers of human iPSC single-cell survival. hiPSC single-cell survival, ATPlite luminescence; 100% = ROCK inhibitor wells, 0% = DMSO. 360,000 compounds, 0.044% hits. AID 602274. survival enhancement, % at 20 µM; in the data active = survival enhancement above about 18%;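 note: cells exposed to compounds for 16 hours before the ATP read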
HDAC3 inhib: inhibitors of human histone deacetylase 3; O15379; recombinant HDAC3, fluorogenic peptide/trypsin coupled, fluorescence; inhibition, % at 8.3 µM; 320,000 compounds, 0.15% hits; AID 2718; in the data active = inhibition above about 26%, passing the limit was not always enough
LANA-H2B inh: blocks KSHV LANA binding to histone H2A/H2B | Q9QR71 | cell-free LANA-H2A/H2B peptide, fluorescence polarization | inhibition, % (concentration not given with the values) | 320,000 compounds, 0.6% hits; in the data active = inhibition mostly above about 10%, no sharp cut-off; inactive = mostly below about 6.7%
Numbers without * were called inactive; ? = inconclusive; . = not tested or not shown; + = active, no number. Only some compounds are listed: those with a hit (about 0.79% of all), similar ones and a draw of the others.

SMILES	DAGLB inhibitor	hiPSC survival	HDAC3 inhib	LANA-H2B inh
O=C(c1ccccc1F)N1CCCC(N2CCN(Cc3ccc4c(c3)OCO4)CC2)C1 (stereo unspecified)	-3	-1	.	.
COc1ccccc1C(CNC(=O)c1ccc(S(=O)(=O)N2CCCCC2)cc1)N(C)C (stereo unspecified)	1	0	3	+
CSc1nc(-c2ccccc2)cn1-c1ccc(NC(C)=O)cc1	-1	-1	7	37*
O=C(C1=C[C@H](c2ccc(C(F)(F)F)cc2)C[C@H](OCc2ccc(CO)cc2)O1)N1CCCCCCC1	-6	-2	?	0
CCC1=NNc2cccc3c(OC)ccc1c23	.	.	31*	7
CCOC(=O)CN(c1ccccc1C)S(=O)(=O)c1ccc(Cl)cc1	-9	0	-3	0
COc1cc(/C=N/O)c(Br)cc1OCC(=O)Nc1ccccc1C	-8	0	-7	17*
COc1cc(C(=O)Nc2nnc(CC(=O)N3CCOCC3)s2)cc(OC)c1OC	1	0	-5	17*
CN1CCCN(C(=O)c2cccc(Br)c2)CC1	2	0	3	12*
COc1cc(OC)c(C2CC(=O)N3CN(c4ccc(C)cc4)CSC3=C2C#N)cc1OC (stereo unspecified)	3	-2	-6	0
O=C(N/N=C/c1ccccc1[N+](=O)[O-])c1ccc2nc[nH]c2c1	1	0	96*	4
N#CC1=C(N)Oc2c(oc(CO)cc2=O)C1c1ccccc1[N+](=O)[O-] (stereo unspecified)	.	1	7	-1
CCCOc1c(Br)cc(C(=O)OCC(=O)NC(=O)c2cccn2C)cc1OC	2	0	3	+
O=C1N/C(=N/O)S/C1=C/c1cccc([N+](=O)[O-])c1	0	-1	-4	2
Cc1ccc(C)c(NC(=O)CN(C)C(=O)c2ccc(COc3ccccc3)cc2)c1	-3	0	.	.
O=C(Nc1ncccc1O)c1ccc2c(c1)OCO2	-3	0	86*	-3
COC(=O)c1ccc(/C=N/NC(=O)C2CC(=O)N(c3ccc(F)cc3)C2)cc1 (stereo unspecified)	0	0	3	13*
O=C(CCN1C(=O)c2ccccc2S1(=O)=O)NCc1ccccc1	3	0	-5	-1
COc1cccc(CNC(=O)c2ccc(NC(=O)CC3SC(N4CCCC4)=NC3=O)cc2)c1 (stereo unspecified)	0	0	5	39*
CN(C)C(=O)CCc1ccc2c3c([nH]c2c1)[C@]1(CCc2ccccc2)[C@@H](C(=O)N2CCCCC2)C[C@H](CC(=O)NC(C)(C)C)C(=O)N1CC3	2	0	.	.
Cn1c2ccccc2c(=O)c2c(=O)n(C3CCCCC3)c(-c3ccco3)nc21	5	0	4	-2
Cc1c(C(=O)NCc2ccccc2C(F)(F)F)sc(=O)n1Cc1ccc2c(c1)OCO2	.	3	.	.
COc1ccc(CNc2nc3ccccc3n2CCN2CCCCC2)cc1	1	0	-9	-2
CC12CCC(=O)N1C(C(=O)NNC(=O)c1ccc(Cl)cc1)CS2 (stereo unspecified)	1	-3	5	32*
O=C(CSc1nnnn1-c1cccc2ccccc12)Nc1ccc(N2CCOCC2)c(Cl)c1	-3	3	4	15*
SMILES	DAGLB inhibitor	hiPSC survival	HDAC3 inhib	LANA-H2B inh
COc1cc(C(=O)N2CCCC(C)(C(=O)NS(=O)(=O)C3CC3)C2)cc(OC)c1OC (stereo unspecified)	.	0	.	.
COc1ccc(Cn2c(C)nc3c(c(=O)c4ccccc4n3C)c2=O)cc1	0	-1	1	3
CN(C)c1nc(N)nc(CSc2nnnn2-c2ccc(Cl)cc2)n1	.	7	.	.
CCNC(=O)C1CCCN(C(=O)Cc2ccc3ccccc3c2)CC1 (stereo unspecified)	.	0	.	.
C/C=C(\C)C(=O)O[C@H](c1cc2ccc(=O)oc2cc1OC)[C@@H](O)C(C)(C)O	-3	2	-22	0
Cc1ccc(S(=O)(=O)N2[C@@H](c3ccc(Br)cc3)C(C(=O)O)=CC[C@H]2c2cccs2)cc1	7	3	.	.
COc1ccc(CCn2c(C)nc3c(c(=O)c4ccccc4n3C)c2=O)cc1	0	1	5	11*
Cc1ccccc1NC(=O)/C(=C/c1cccs1)NC(=O)c1ccco1	2	1	1	1
COCCN(C(=O)/C=C/c1ccccc1)c1nnc(-c2cccnc2)s1	-1	-1	-4	56*
CN(CCOc1ccc(-c2ccn(S(=O)(=O)c3c(Cl)cccc3Cl)n2)cc1)c1ccccn1	-6	19*	0	9
CCCCOc1ccccc1N	-2	-2	3	-1
C/C(=N\N=C1/NC(=O)C(C)S1)c1ccc([N+](=O)[O-])cc1 (stereo unspecified)	5	-1	-1	16*
CCn1cc(C(=O)OCC(=O)N(C)Cc2ccccc2)c(=O)c2ccc(C)nc21	-1	0	0	61*
CC(=O)c1c[nH]c(C(=O)NCC2CCCO2)c1 (stereo unspecified)	1	-1	-4	7
CC(C(=O)N1CCCCC1)N(C)CC(=O)Nc1cccc(F)c1 (stereo unspecified)	.	.	3	30*
COc1ccc2nc(NC(=O)C(NS(=O)(=O)c3cccs3)C(C)C)sc2c1 (stereo unspecified)	6	2	-7	5
Cc1ccc(N(CC(=O)Nc2cc(Cl)ccc2Oc2ccccc2)S(C)(=O)=O)cc1C	-9	3	27*	-4
O=C(c1ccc2c(=O)n(Cc3ccccc3Cl)c(=S)[nH]c2c1)N1CCOCC1	0	0	2	1
COc1ccc(-n2c(=S)[nH]c3cc(C(=O)Nc4cccc(C)c4)ccc3c2=O)cc1	-2	-2	-7	0
CN1CCN(C(=O)CCn2c(=S)[nH]c3ccccc3c2=O)CC1	-3	5	.	.
CCOc1ccc2cc(C#N)c(SCC(=O)NC(C)CC)nc2c1 (stereo unspecified)	.	.	-3	34*
COc1ccc(CNC(=O)COC(=O)C(CCSC)NC(=O)c2ccco2)cc1OC (stereo unspecified)	1	-1	-4	117*
O=C(O)CCNS(=O)(=O)c1ccc2c(c1)OCCCO2	-3	0	2	13*
CC(NC(=O)CSc1nnc(COc2ccccc2)o1)c1ccccc1 (stereo unspecified)	-5	5	-4	20*
